# Whole data set: some 68,000 sequences, median “fluorescence intensity (a.u.)” near 9,100, cut for the highest 2% near 16,000. This excerpt belongs to a sample that is enriched for the highest values.
# Target: OsWRKY34 (Oryza sativa, UniProt Q0JBA9 1-250)
# Experiment: protein-binding microarray (RPBM); PBS, 2% BSA, 51.3 ng/ul salmon testes DNA, 50 uM zinc acetate, 200 nM TF, 25 C, 1 h; high values mean tight binding
# Settings: protein: recombinant; tags: N-terminal polyhistidine and DsRed monomer fusion (pET32a); label: CyDye5-dUTP incorporated in the synthesized complementary strand; 3' TTTTT single-stranded linker to array surface; dsDNA, one strand shown
# How it was run: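 Per-feature fluorescence intensity (arbitrary units), read on an Axon 4000B scanner, is the binding signal. Transcription factors carrying an N-terminal polyhistidine tag and DsRed fusion were expressed in E. coli BL21-CodonPlus and purified on Ni–NTA. A custom Agilent array, made double-stranded by primer extension with Cy5-dUTP and blocked with 2% BSA, was incubated with 200 nM protein in PBS, 2% BSA, salmon testes DNA and 50 µM zinc acetate at 25 °C for 1 h and then washed.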
# Sequence of OsWRKY34 (Q0JBA9 entry or part of it): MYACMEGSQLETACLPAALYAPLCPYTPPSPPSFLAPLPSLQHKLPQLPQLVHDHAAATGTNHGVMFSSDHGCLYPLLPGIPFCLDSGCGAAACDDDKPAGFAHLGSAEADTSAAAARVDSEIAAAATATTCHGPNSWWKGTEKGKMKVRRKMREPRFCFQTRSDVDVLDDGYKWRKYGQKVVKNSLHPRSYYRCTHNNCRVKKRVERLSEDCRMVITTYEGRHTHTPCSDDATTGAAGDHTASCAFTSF
row,Sequence,binding signal
1,CCTCGGCCTATAGTGTTGGGTTTGGGTGTTGGTTTTTCCCCGGAGTCACCTAGTGCAG,15600 fluorescence intensity (a.u.)
2,GGCCTCACTATCGTCGACTCCTCCACTCCGGGGACTGCCGCGGAGTCACCTAGTGCAG,10000 fluorescence intensity (a.u.)
3,TTGAACCCTGCTCTCAGCTGAGCACCATGCAATAACTGTCCGGAGTCACCTAGTGCAG,8270 fluorescence intensity (a.u.)
4,CGAGCTGCTGATGGCCCCTATGCCACATCTACTATGCATGCGGAGTCACCTAGTGCAG,17100 fluorescence intensity (a.u.)
5,CCCTGGCAAATGTTCTTTCTCCTCTATTTTCCATCTCCAACGGAGTCACCTAGTGCAG,9120 fluorescence intensity (a.u.)
6,CCCGCGGCGGCGGGGTGGAGGCGACGGCGGTGGTGGTGGGCGGAGTCACCTAGTGCAG,8590 fluorescence intensity (a.u.)
7,ACAGGAGAGTGATTACTTTTGCATTATTAATTGATGTTGTCGGAGTCACCTAGTGCAG,8400 fluorescence intensity (a.u.)
8,GCCCGTTGCTCATCTCTCTCATCGTTTATCGCATTAAAATCGGAGTCACCTAGTGCAG,17900 fluorescence intensity (a.u.)
9,CCCCACATCTTTTGCTAGCATGCCCCTACCCATTCATATTCGGAGTCACCTAGTGCAG,10500 ± 300 fluorescence intensity (a.u.)
10,GGGTTATGTTTCATTTGTATTATTTTCTTAATTCTTACACCGGAGTCACCTAGTGCAG,12700 fluorescence intensity (a.u.)
11,GGCTGCCTCCTCTCCTCATCCCTGCACCTACACTCCAATACGGAGTCACCTAGTGCAG,8530 fluorescence intensity (a.u.)
12,TTCTTATTTGCAAGTATACTGTTTTGCTTTTCTCTCTAATCGGAGTCACCTAGTGCAG,9690 fluorescence intensity (a.u.)
13,TTTGACGTTTTTTCTCGCTGCTATTATCTCCAGGGTGGGGCGGAGTCACCTAGTGCAG,17200 fluorescence intensity (a.u.)
14,TGGGTTTTACGGTTTTACCCTCTCGGGCTTGAGGGGAGAGCGGAGTCACCTAGTGCAG,47600 fluorescence intensity (a.u.)
15,TATCTTTTTCTTTTTGGAGGTTTCGTTTTCTCTTGGTCAACGGAGTCACCTAGTGCAG,10400 fluorescence intensity (a.u.)
16,ATATCTCACTTTGACTGCTTGTTGTTATCGTTCTTTTATACGGAGTCACCTAGTGCAG,12000 fluorescence intensity (a.u.)
17,CCGCGGGCTTGGCTTGGCTGGCACCCTCTCCTTCTCGTCTCGGAGTCACCTAGTGCAG,10300 fluorescence intensity (a.u.)
18,CACGTCACCTGCATATGCCCTTCTTCCTCGCCGGCCACACCGGAGTCACCTAGTGCAG,11000 fluorescence intensity (a.u.)
19,TTCACCCACGTTTCTGCCCAACCCTCTCACCCTAGCTTAGCGGAGTCACCTAGTGCAG,10800 fluorescence intensity (a.u.)
20,GTGTATGATGCCGTTGACTTTTTATCCAACGTTTGACCATCGGAGTCACCTAGTGCAG,38800 fluorescence intensity (a.u.)
21,CACTGCTTCTCACCCAACTCGCGCGCGCCATTCCTTGCCTCGGAGTCACCTAGTGCAG,11600 fluorescence intensity (a.u.)

row,Sequence,binding signal
1,CCCGTTCTAATTCAGTTTCTCCCTTTCTTACCGCATGTACCGGAGTCACCTAGTGCAG,8490 fluorescence intensity (a.u.)
2,GCCTTTTTTCCTTTGTCTTTTTCCGGCCCGCGTTCTTTTTCGGAGTCACCTAGTGCAG,17400 fluorescence intensity (a.u.)
3,TTTCTTTTTTTTGCCTACCTTTACTTTACACCAAAAACTGCGGAGTCACCTAGTGCAG,8630 fluorescence intensity (a.u.)
4,GAACTGCTCCCTCCATCCATAAATATTTGACGCCGTTGACCGGAGTCACCTAGTGCAG,11900 fluorescence intensity (a.u.)
5,ACCTTAATTAATTAATCTTGTTTTCTCATGGAGTTGTCATCGGAGTCACCTAGTGCAG,10400 fluorescence intensity (a.u.)
6,CGGGTTTGATTTGATTTGATTTTGATTTTGATTTGCTTCTCGGAGTCACCTAGTGCAG,8190 fluorescence intensity (a.u.)
7,GGTGGTGGTGTGAGAGCAGTAGACAGGTTTTTCTTGGGGACGGAGTCACCTAGTGCAG,8280 fluorescence intensity (a.u.)
8,GTGTGTTGGAGCTGCCGGTGTGTGGGTGGGGTTATTTTTTCGGAGTCACCTAGTGCAG,25100 fluorescence intensity (a.u.)
9,ATTGTGGACTGTTTGACCTCCAGTTTGGACTGTAGGAATTCGGAGTCACCTAGTGCAG,8060 fluorescence intensity (a.u.)
10,CTATATATTTACCCACTGTATACCTCTGTCATGAAAGCATCGGAGTCACCTAGTGCAG,11500 fluorescence intensity (a.u.)
11,CTACGATACACCGCTTGTTTCTGTTTTTCTTATCTAGGAACGGAGTCACCTAGTGCAG,9180 fluorescence intensity (a.u.)
12,GGAGGGTTAGATCACCAGGGGCGGGTTGATGCAAAAAATTCGGAGTCACCTAGTGCAG,17000 fluorescence intensity (a.u.)
13,AGTCTTTTTTCATCACATTAACCTATTATACACACATAACCGGAGTCACCTAGTGCAG,9110 fluorescence intensity (a.u.)
14,TTTCATCGTTTAGTGTCTTACTCCCTTTCCGATGGTCAACCGGAGTCACCTAGTGCAG,9340 fluorescence intensity (a.u.)
15,ATCCGAGCATCTCGCCTCGCCCCGCCCCGCCCCGATCGATCGGAGTCACCTAGTGCAG,9480 fluorescence intensity (a.u.)
16,TATATATATATATATATATATATATATATATATATATATCCGGAGTCACCTAGTGCAG,8650 fluorescence intensity (a.u.)
17,TACTATACCACTTACTACTAAGTATTCTGCGCACAAACAGCGGAGTCACCTAGTGCAG,10800 fluorescence intensity (a.u.)
18,TGCGGGTTGTTTTGATTGACAATTTAGTGTTGGTGTTGTTCGGAGTCACCTAGTGCAG,9980 fluorescence intensity (a.u.)
19,TATATCTATATGCCATATCATCTGTCTATCCTTTGTAAAGCGGAGTCACCTAGTGCAG,8740 fluorescence intensity (a.u.)
20,AAGACGAACGGTCAAATATGTGCTAAAAAGTCAACGGTGTCGGAGTCACCTAGTGCAG,9990 fluorescence intensity (a.u.)
21,GGAGGAGAGAGGGGTGGGGTTTGTGGTGTCGTCGTCCATGCGGAGTCACCTAGTGCAG,11700 fluorescence intensity (a.u.)

row,Sequence,binding signal
1,GATGGCCTTGACCATGCAGAAACAGGCATGGTTTCCTTCGCGGAGTCACCTAGTGCAG,64500 fluorescence intensity (a.u.)
2,CGTCCGGCCGCGAAACCGAGCCTTCTGACCACCGCCGAAACGGAGTCACCTAGTGCAG,8050 fluorescence intensity (a.u.)
3,GGGCCTAGTTTTTCCAGGTAAAGTTGACCAAAAGTCTTCACGGAGTCACCTAGTGCAG,8890 fluorescence intensity (a.u.)
4,GCTCTATCTTTACTCGCCATTTAATCGTTGCCTCGCGCTCCGGAGTCACCTAGTGCAG,16900 fluorescence intensity (a.u.)
5,TTAATTTTTTTCTCATTTGTGCGTCCTATGGTCAAGCGTCCGGAGTCACCTAGTGCAG,8490 fluorescence intensity (a.u.)
6,AACTGAATTGTTGGTTTTTTCGGTTTTCGGTTGTCAGTTCCGGAGTCACCTAGTGCAG,11900 fluorescence intensity (a.u.)
7,TGGTGGTGGTTGTGGTTGGGTTGGTGTCTGTCTTTTGTACCGGAGTCACCTAGTGCAG,16300 fluorescence intensity (a.u.)
8,TAACACCCAACACTTACACTCTGGCATTTTGGAGGTCTTGCGGAGTCACCTAGTGCAG,8990 fluorescence intensity (a.u.)
9,TTCGTATTTGTTTCCGTATCCGGATTATTCATATTCGTTTCGGAGTCACCTAGTGCAG,8050 fluorescence intensity (a.u.)
10,CGCCGCCGCTCGCCGACGTCGCCGCCATCGCCATTACAGCCGGAGTCACCTAGTGCAG,8980 fluorescence intensity (a.u.)
11,GCGAGTGAGGAGGGGCGGCGCGCGGTGGCCGGCGGGTGAGCGGAGTCACCTAGTGCAG,8070 fluorescence intensity (a.u.)
12,CGTCCTTATATAATTGTTTTACTTGGTGATTTCATCTGGTCGGAGTCACCTAGTGCAG,64500 fluorescence intensity (a.u.)
13,ACTTTTTCCGAACCAAAATGGACTTCTTCCTTACGGTTACCGGAGTCACCTAGTGCAG,8390 fluorescence intensity (a.u.)
14,GCAAGATCTCCATGATGCGACAGCTCTACCGTTACAATTACGGAGTCACCTAGTGCAG,8100 fluorescence intensity (a.u.)
15,TGTTGTTATGTTTTTGTCATGATCTCACAAGCAATGTACACGGAGTCACCTAGTGCAG,11000 fluorescence intensity (a.u.)
16,AAGATAGATGCCACTAATTTTTACACTGTATTTTGTAACTCGGAGTCACCTAGTGCAG,8290 fluorescence intensity (a.u.)
17,CGTCGATCTCTATCTCTCTCTCTCGCTTGTTCTTCTTCACCGGAGTCACCTAGTGCAG,15200 fluorescence intensity (a.u.)
18,TTGGTGAGGGTTTGGGTTTGGTGGTGGAGTGGAGTGGAGTCGGAGTCACCTAGTGCAG,10700 fluorescence intensity (a.u.)
19,ACGCTTGGTGGGGTGGGGTGGTGCTGGTGCCATGAACTGCCGGAGTCACCTAGTGCAG,22300 fluorescence intensity (a.u.)
20,GGGCGGGCGGGCTCGAGGTTGTGGTGGGGCGTGTGGCAGGCGGAGTCACCTAGTGCAG,18200 fluorescence intensity (a.u.)
21,TGTTTGACACCGTTGACTTTTTAGCACATGTTTGACCGTTCGGAGTCACCTAGTGCAG,38000 fluorescence intensity (a.u.)

row,Sequence,binding signal
1,CCGCACCTCTCTCTACACGCACGCGTCTCTCCCATCTCCCCGGAGTCACCTAGTGCAG,9030 fluorescence intensity (a.u.)
2,GCCTCCGCCGCCGCCGCCGCCCGCCGGCCATCTCCGTCGACGGAGTCACCTAGTGCAG,13900 fluorescence intensity (a.u.)
3,CTGATGTCTGAACGACTGTACCCGACGTTGTTGATTGCTTCGGAGTCACCTAGTGCAG,9820 fluorescence intensity (a.u.)
4,GGGGCAAGGAAGGAAGGGGAGGGGAGGGGTTGGGGCGATGCGGAGTCACCTAGTGCAG,25900 fluorescence intensity (a.u.)
5,GGTTTCGGTCTCGGTTTTTTCGGTTCGGTTCTTCGGTTCGCGGAGTCACCTAGTGCAG,9660 fluorescence intensity (a.u.)
6,TGGGGATGGAGCTTGCCTGGGTGGTGGTGAGGGCGCAGTTCGGAGTCACCTAGTGCAG,8680 fluorescence intensity (a.u.)
7,AGGTGTGTATCGTACCGTGGCGGGCGCTTTCCTGGTGGGGCGGAGTCACCTAGTGCAG,10200 fluorescence intensity (a.u.)
8,GAGGCGGGTGGGCGAGCTCCGGCGGCGGCGGGGTGGCCTTCGGAGTCACCTAGTGCAG,15800 fluorescence intensity (a.u.)
9,GTTGGTTGGCTGTTCCTTGCTTTCATCCAGCTAGCTACTGCGGAGTCACCTAGTGCAG,10500 fluorescence intensity (a.u.)
10,CGTGGTGGTGGTAGGGGAGGGGATGGATGATATGGCGTGACGGAGTCACCTAGTGCAG,22400 fluorescence intensity (a.u.)
11,TTTGCAACATTTGATTACTCGTCTTATTTAATTTTTTTTTCGGAGTCACCTAGTGCAG,8230 fluorescence intensity (a.u.)
12,CTTACTTGGTCACTCCCTTTTTGTTATCTGATTTAGACGTCGGAGTCACCTAGTGCAG,8230 fluorescence intensity (a.u.)
13,TTGACCTGCTAGCCTTTTTTTTTTCGCAAATCTATTCCTGCGGAGTCACCTAGTGCAG,8440 fluorescence intensity (a.u.)
14,TTGACGCCGTTGACTTTTTAGTACATGTTTGACCATTCGTCGGAGTCACCTAGTGCAG,49900 fluorescence intensity (a.u.)
15,CCTGCCATGTCATGTTTGTACCTAGATACCAGGTATGACGCGGAGTCACCTAGTGCAG,8960 fluorescence intensity (a.u.)
16,GCCTCTCGTGGGCCGTCGCCGCCCACCCGCCCGGACACGTCGGAGTCACCTAGTGCAG,8380 fluorescence intensity (a.u.)
17,AGTTTTTGGTAGTTTAGTTTGATACACCACTTCGTTTGATCGGAGTCACCTAGTGCAG,18600 fluorescence intensity (a.u.)
18,CACGCCATTAAGCTTTTTTTATATACATATAGTCAATGTTCGGAGTCACCTAGTGCAG,9130 fluorescence intensity (a.u.)
19,ATGTCCCTAATTACTGCGTTTTCCATTTTGCTGTTTTTTACGGAGTCACCTAGTGCAG,16500 fluorescence intensity (a.u.)
20,TACCCACACACACACAAGAACACGCGCCACATTTGTCATTCGGAGTCACCTAGTGCAG,10900 fluorescence intensity (a.u.)
21,TACATTGTTAGTACTGTTTGGTGTAACTATTTTTTTATAACGGAGTCACCTAGTGCAG,8180 fluorescence intensity (a.u.)
